From PubChem BioAssay AID1259313 (Sanford-Burnham Center for Chemical Genomics, 2017)
The campaign covered roughly 340,000 compounds. About 8,500 (2.5%) were called active.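 How the source made its calls: active means melting temperature shift of at least 10% of the positive control shift, at one fixed dose; inactive means the rest.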 The full list was thinned out, with actives kept by preference.

These compounds were tested on Glutamate receptor ionotropic, NMDA 3A (GRIN3A) ligand-binding domain (assay: binders of NR3A ligand-binding domain, primary screen, biophysical, differential scanning fluorimetry, uHTS (AID 1259313)). Conditions: NR3A LBD differential scanning fluorimetry, at 25 µM, active compounds read high, 0% = protein alone, 100% = glycine-bound protein.
For `Nc1nc(SCc2ccc([N+](=O)[O-])cc2)c2ncn(C3OC(CO)C(O)C3O)c2n1` (stereo not drawn), the Tm shift relative to glycine control was 1.21% (inactive). With `CN(Cc1ccco1)S(=O)(=O)c1nnc(NC(=O)c2ccccc2)s1` the Tm shift relative to glycine control was -1.03% (inactive). With `CCOc1ccc(S(=O)(=O)N/N=C(\C)c2ccc(Cl)c(Cl)c2Cl)cc1` the Tm shift relative to glycine control was 16.2% (active). In the case of `Cc1cccc(NC(=O)c2ccc3ccccc3n2)n1`, the Tm shift relative to glycine control was -0.88% (inactive). `COc1ccc(CCNC(=O)COC(=O)Cc2cc(OC)c(OC)c(OC)c2)cc1` was tested, and the Tm shift relative to glycine control was -0.75% (inactive). `Cc1ccc(SCc2c(C(=O)N/N=C/C3CC=CCC3)nnn2-c2nonc2N)cc1` (stereo not drawn) was tested, and the Tm shift relative to glycine control was 85.4% (active). With `NS(=O)(=O)c1ccc(NC(=O)COC(=O)c2c3c(nc4ccccc24)/C(=C\c2ccc4c(c2)OCO4)CCC3)cc1` the Tm shift relative to glycine control was 38% (active). `Cc1cc(C(=O)N2CCC(C(=O)O)CC2)c(C(F)(F)F)o1` was tested, and the Tm shift relative to glycine control was 2.93% (inactive). For `C/C(=N\Nc1ccccc1)c1cccs1`, the Tm shift relative to glycine control was 1.45% (inactive). In the case of `COC(C(=O)Nc1ccc(C(C)=O)cc1)c1ccccc1` (stereo not drawn), the Tm shift relative to glycine control was -4.28% (inactive). `NC(=O)Cn1cc(/C=N\NS(=O)(=O)c2ccccc2)c2ccccc21` was tested, and the Tm shift relative to glycine control was -34.7% (inactive). `O=C1/C(=C\c2ccc([N+](=O)[O-])cc2)CS(=O)(=O)C/C1=C/c1ccc([N+](=O)[O-])cc1` was tested, and the Tm shift relative to glycine control was -9.77% (inactive). For `Cc1cccc(CC(=O)N2CCN=C2SCc2ccc([N+](=O)[O-])cc2)c1`, the Tm shift relative to glycine control was -0.64% (inactive). In the case of `CCOCCCNC(=O)C(=O)NCCCOCC`, the Tm shift relative to glycine control was -0.68% (inactive). In the case of `O=C1CCC(C(=O)N2CCCCO2)CN1Cc1cccc(C(F)(F)F)c1` (stereo not drawn), the Tm shift relative to glycine control was 0.67% (inactive). With `O=C(CCNS(=O)(=O)c1ccc(Br)s1)NCc1ccccc1Cl` the Tm shift relative to glycine control was -2.24% (inactive). With `O=S(=O)(Nc1ncnc2sccc12)c1cccc(F)c1` the Tm shift relative to glycine control was -0.96% (inactive). For `Clc1cc(-c2ccc(/C=N/n3cnnc3)o2)ccc1Br`, the Tm shift relative to glycine control was -26.7% (inactive). For `Cc1cc(N2C(=O)c3ccc(C(=O)NCc4ccccc4)cc3C2=O)no1`, the Tm shift relative to glycine control was -0.54% (inactive). In the case of `O=C(Nc1ccc2c(c1)CCC2)c1cccc(S(=O)(=O)N2CCN(c3ccc(F)cc3)CC2)c1`, the Tm shift relative to glycine control was 2.49% (inactive). `CC(=O)C(CC(=O)N1CCCC1)C(=O)Nc1ccc(Cl)cc1` (stereo not drawn) was tested, and the Tm shift relative to glycine control was -1.13% (inactive). `C/C(N)=C(/C#N)C(=O)COC(=O)c1cc(-c2ccc(C)cc2)nc2ccccc12` was tested, and the Tm shift relative to glycine control was -1.48% (inactive). For `Cc1nn(Cc2ccccc2)c2c1C(c1ccccc1)C(C#N)=C(N)O2` (stereo not drawn), the Tm shift relative to glycine control was 2.39% (inactive). With `Cc1cc(NC(C)C)n2c(nc3ccccc32)c1C#N` the Tm shift relative to glycine control was 0.92% (inactive). `CCC(C(=O)OCC(=O)Nc1ccc(C(=O)Nc2ccc(OC)cc2)cc1)c1ccccc1` (stereo not drawn) was tested, and the Tm shift relative to glycine control was 22.5% (active). For `NC(=O)COc1ccc(C23CC4CC(CC(C4)C2)C3)cc1`, the Tm shift relative to glycine control was 1.05% (inactive). `COc1ccc(Nc2ccc3ccccc3c2)cc1` was tested, and the Tm shift relative to glycine control was 1.95% (inactive). For `CCCC(=O)N(CCN1CCOCC1)c1nc2ccc(OCC)cc2s1`, the Tm shift relative to glycine control was -6.33% (inactive). `CCc1ccc(Oc2coc3cc(O)ccc3c2=O)cc1` was tested, and the Tm shift relative to glycine control was -1.09% (inactive). With `Cc1cc(C)c(NC(=O)CN2C(=O)NC(Cc3ccccc3)C2=O)c(C)c1` (stereo not drawn) the Tm shift relative to glycine control was 0.16% (inactive). For `COc1ccc(C)cc1N(C(=O)Cn1nnc(-c2ccc(C)o2)n1)C(C(=O)NC1CCCC1)c1ccncc1` (stereo not drawn), the Tm shift relative to glycine control was 0.19% (inactive). For `O=C(Cn1cc(C(=O)c2cccs2)c2ccccc21)NCc1cccs1`, the Tm shift relative to glycine control was -6.3% (inactive). In the case of `CCCCCCCCCCOC(=O)Cn1c(COc2cccc(OC)c2)[n+](C)c2ccccc21`, the Tm shift relative to glycine control was 17.8% (active). For `Cc1cc(C)n(S(=O)(=O)c2cccc([N+](=O)[O-])c2)n1`, the Tm shift relative to glycine control was -0.54% (inactive). With `COCCNC(=O)Cn1cc2c(n1)CCCCC2` the Tm shift relative to glycine control was -0.96% (inactive). In the case of `CC(C)(C)C(=O)COC(=O)c1cc(S(=O)(=O)N2CCCCC2)ccc1N1CCOCC1`, the Tm shift relative to glycine control was -1.85% (inactive). With `Cc1cccc(C=CC(=O)c2ccc(Cl)cc2)c1` the Tm shift relative to glycine control was 4.44% (inactive). With `Cc1ccc(-n2c(Cc3cccs3)nnc2SCC(=O)OC(C)C)cc1` the Tm shift relative to glycine control was -1.71% (inactive). With `Cc1cc(/C=C2/NC(=O)NC2=O)c(C)n1-c1cccnc1` the Tm shift relative to glycine control was -4.95% (inactive). For `Cc1ccc(C2CC(c3cccc(NS(C)(=O)=O)c3)=NN2S(C)(=O)=O)cc1` (stereo not drawn), the Tm shift relative to glycine control was -1.41% (inactive). `OCC1(Cc2ccccc2C(F)(F)F)CCN(Cc2ccncc2)CC1` was tested, and the Tm shift relative to glycine control was -1.43% (inactive). `COc1ccc(-c2nn(-c3ccccc3)cc2/C=C2/SC(=S)N(CCCC(=O)O)C2=O)c(C)c1` was tested, and the Tm shift relative to glycine control was 12.5% (active). `COc1ccc(S(=O)(=O)N2CCOCC2)cc1NC(=O)c1ccc(OCC(C)C)c(OC)c1` was tested, and the Tm shift relative to glycine control was 3.09% (inactive). With `COc1cc(NC(=O)COc2ccccc2Cl)ccc1NC(=O)C(C)C` the Tm shift relative to glycine control was -1.36% (inactive). With `COc1ccccc1N1CC(C(=O)Nc2nnc(SCC(=O)NCC3CCCO3)s2)CC1=O` (stereo not drawn) the Tm shift relative to glycine control was 0.09% (inactive). With `O=C(CSc1nc(-c2ccccc2)cs1)Nc1cccc([N+](=O)[O-])c1` the Tm shift relative to glycine control was 34.4% (active). In the case of `Cc1cc(Cl)c(S(=O)(=O)Nc2ccc3c(c2)OCCO3)cc1OCC(N)=O`, the Tm shift relative to glycine control was 5.63% (inactive). With `CC(OC(=O)c1cc2ccccc2[nH]1)C(=O)N(C)c1ccccc1` (stereo not drawn) the Tm shift relative to glycine control was -1.09% (inactive). For `CCCCc1ccc(NC(=O)CN2C(=O)NC(Cc3ccccc3)C2=O)cc1` (stereo not drawn), the Tm shift relative to glycine control was 38.2% (active). With `Cc1ccc(S(=O)(=O)N2CCCCC2)cc1NC(=O)CCNC(=O)c1ccccc1` the Tm shift relative to glycine control was 10.2% (active). In the case of `CCOc1ccccc1N1CCN(C(=O)COc2ccc3c(C)cc(=O)oc3c2)CC1`, the Tm shift relative to glycine control was -4.48% (inactive). `Cc1cccc2nc(CNc3ccc(F)cc3)cn12` was tested, and the Tm shift relative to glycine control was -1.65% (inactive). `Oc1[nH]c2ccccc2c1N=Nc1c(F)c(F)c(F)c(F)c1F` was tested, and the Tm shift relative to glycine control was 9.33% (inactive). With `COc1ccc(C(=O)COC(=O)COc2ccc(C)c(C)c2)cc1` the Tm shift relative to glycine control was 12% (active). In the case of `COC(=O)c1ccc(C2C3=C(Nc4nnnn42)c2ccccc2OC3)cc1` (stereo not drawn), the Tm shift relative to glycine control was -8.44% (inactive). With `CC[C@]12c3[nH]c4ccc(OC)cc4c3CCN1C(=O)C(CC(=O)NCCN1CCOCC1)C[C@@H]2C(=O)N1CCN(C(=O)C2CC2)CC1` (stereo partly drawn) the Tm shift relative to glycine control was -2.01% (inactive). `CCOc1cc(-c2cc(-c3ccc(NC(C)=O)cc3)nc(N)c2C#N)ccc1O` was tested, and the Tm shift relative to glycine control was -13.2% (inactive). `CCOC(=O)C1=CN(Cc2ccc(Br)cc2)S(=O)(=O)N(C)C1C` (stereo not drawn) was tested, and the Tm shift relative to glycine control was 16.8% (active). For `COc1cc(/C(=C/c2ccccc2)c2ccccc2)c2c(c1)oc1ccccc12`, the Tm shift relative to glycine control was 3.2% (inactive). With `Cc1ccc(CNC(=O)c2cccc3c2C(=O)c2ccc(N4CCC(C)CC4)cc2S3(=O)=O)cc1` the Tm shift relative to glycine control was 0.32% (inactive). For `COc1cc(Br)c(-c2sc(Nc3ccccc3)n[n+]2-c2ccccc2)cc1OC`, the Tm shift relative to glycine control was -12% (inactive). For `Cc1ccc(Oc2nc3ccccc3n3c(C)nnc23)cc1`, the Tm shift relative to glycine control was 12.7% (active). With `CCC(=O)Nc1cc(C(F)(F)F)ccc1N1CCCC1` the Tm shift relative to glycine control was 1.55% (inactive). For `CN(CCC#N)c1ncnc2scc(-c3ccccc3)c12`, the Tm shift relative to glycine control was 10.9% (active). In the case of `CC(C)(C)N(CC#CCC(O)(c1ccccc1)C1CCCC1)CCO` (stereo not drawn), the Tm shift relative to glycine control was 14.9% (active). With `O=C(CN1CCOCC1)Nc1c2c(nc3c1CCC3)CCC2` the Tm shift relative to glycine control was 10.2% (active). `COc1ccc(NS(=O)(=O)c2ccc(NC(=S)NC(=O)/C=C/c3ccc(C)cc3)cc2)nn1` was tested, and the Tm shift relative to glycine control was -7.2% (inactive). With `Cc1nc(SCC(=O)c2ccccc2)c([N+](=O)[O-])[nH]1` the Tm shift relative to glycine control was -0.87% (inactive). `Cc1c(CCC(=O)O)c(=O)oc2c(C)c(OCc3ccccc3Cl)ccc12` was tested, and the Tm shift relative to glycine control was 0.1% (inactive). With `CCOC(=O)c1c(-c2ccccc2)oc2cc(Br)c(O)c(C=O)c12` the Tm shift relative to glycine control was -7.04% (inactive). `CCOc1ccc(NC(=O)c2ccc(CSc3nnnn3C)cc2)cc1` was tested, and the Tm shift relative to glycine control was 26.8% (active). For `Cc1ccc(-n2nc(C)c(/C=N/NC(=O)c3cccs3)c2Cl)cc1`, the Tm shift relative to glycine control was -1.88% (inactive). For `Cc1c(Nc2nc3ccccc3nc2NS(=O)(=O)c2cccs2)c(=O)n(-c2ccccc2)n1C`, the Tm shift relative to glycine control was 0.52% (inactive). `COCC(C)NC(=O)c1ccc(-n2nc(C(F)(F)F)cc2-c2cccs2)cc1` (stereo not drawn) was tested, and the Tm shift relative to glycine control was -0.17% (inactive). In the case of `O=C(Cc1cccc2ccccc12)NNC(=O)Nc1ccc(Cl)cc1`, the Tm shift relative to glycine control was 29.1% (active). `Cc1cc(C)c(-c2csc(NC(=O)CCCc3nc4ccccc4c(=O)[nH]3)n2)c(C)c1` was tested, and the Tm shift relative to glycine control was -5.38% (inactive). In the case of `Cc1cc([N+](=O)[O-])ccc1NC1CCCC1`, the Tm shift relative to glycine control was 12.8% (active). `COc1ccc(NC(=S)Nc2ccc(S(N)(=O)=O)cc2)c(C)c1` was tested, and the Tm shift relative to glycine control was -1.86% (inactive). With `Oc1ccc(N=Cc2sc3ccccc3c2Cl)cc1` the Tm shift relative to glycine control was 15.5% (active). In the case of `CCCCNC(=O)c1onc(CSc2cccc(OC)c2)c1C(=O)O`, the Tm shift relative to glycine control was 3.23% (inactive). With `CCC(C(=O)OCC(=O)Nc1c(Cl)cc(Cl)cc1Cl)c1ccccc1` (stereo not drawn) the Tm shift relative to glycine control was -8.02% (inactive). For `COC(CNC(=O)Cn1ncc2ccsc2c1=O)OC`, the Tm shift relative to glycine control was -0.44% (inactive). In the case of `CSc1nc(N(C)NC(=O)c2cccc(C)c2)c2ccccc2n1`, the Tm shift relative to glycine control was 3.17% (inactive). With `Cc1ccc(NC(=O)CSc2nc(CSc3ccc(C)cc3)cc(=O)[nH]2)cc1` the Tm shift relative to glycine control was -30.2% (inactive). For `Cc1ccc2c(=O)cc(C(=O)NCCc3ccc(S(N)(=O)=O)cc3)oc2c1C`, the Tm shift relative to glycine control was 10.6% (active). `COC(=O)c1ccc(NC(=O)C(C)N2C(=O)c3ccccc3C2=O)cc1` (stereo not drawn) was tested, and the Tm shift relative to glycine control was -0.85% (inactive). `CSCCC(NC(=O)c1ccc(Cl)cc1Cl)C(=O)NNC(=O)c1csc(N2CCOCC2)n1` (stereo not drawn) was tested, and the Tm shift relative to glycine control was -1.92% (inactive). `COC(=O)c1ccccc1NC(=O)Cc1ccccc1OC` was tested, and the Tm shift relative to glycine control was -0.63% (inactive). With `O=C(CSc1ccc(C(F)(F)F)cc1[N+](=O)[O-])NCCOc1ccccc1` the Tm shift relative to glycine control was -6.06% (inactive). In the case of `O=C(c1ccc(-n2cnnn2)cc1)N1CCN(C(c2ccccc2)c2ccccc2)CC1`, the Tm shift relative to glycine control was -0.38% (inactive). With `Cc1nn(Cc2ccccc2)c(C)c1CNC(=O)c1ccc(F)c(S(=O)(=O)N2CCOCC2)c1` the Tm shift relative to glycine control was 0.42% (inactive). For `COCC(C)NC(=O)CSc1nc2nn(-c3ccccc3)c(=O)c-2c2n1CCCCC2` (stereo not drawn), the Tm shift relative to glycine control was -0.39% (inactive). For `COc1cc(Cl)c(C)cc1NC(=O)[C@@H]1CCCN1C(=O)c1cccs1`, the Tm shift relative to glycine control was -1.61% (inactive).
